Results as given in PubChem BioAssay (Tox21).
Inconclusive results are not listed. Calls of active or inactive are those of the source. Unless noted, calls follow the shape of the dose curve; as a rule, active = well fitted curve in the direction sought with a large enough effect in the repeat runs; inconclusive = weak or mixed curves; inactive = no such curve, though single readings can be large; an effect the other way counts as inactive or inconclusive.

Tests used:
[1] = molecular target: Aryl hydrocarbon receptor (Homo sapiens) (UniProt P35869); test: qHTS assay to identify small molecule that activate the aryl hydrocarbon receptor (AhR) signaling pathway (AID 743085);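 also: HG2L7.5c1 human HepG2 liver cells with stably integrated DRE-driven firefly reporter; series mostly up to about 70 µM; nearly all actives have a fitted effect of over 15% in size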
Aryl hydrocarbon receptor (Homo sapiens), sequence (P35869 whole entry, looked up): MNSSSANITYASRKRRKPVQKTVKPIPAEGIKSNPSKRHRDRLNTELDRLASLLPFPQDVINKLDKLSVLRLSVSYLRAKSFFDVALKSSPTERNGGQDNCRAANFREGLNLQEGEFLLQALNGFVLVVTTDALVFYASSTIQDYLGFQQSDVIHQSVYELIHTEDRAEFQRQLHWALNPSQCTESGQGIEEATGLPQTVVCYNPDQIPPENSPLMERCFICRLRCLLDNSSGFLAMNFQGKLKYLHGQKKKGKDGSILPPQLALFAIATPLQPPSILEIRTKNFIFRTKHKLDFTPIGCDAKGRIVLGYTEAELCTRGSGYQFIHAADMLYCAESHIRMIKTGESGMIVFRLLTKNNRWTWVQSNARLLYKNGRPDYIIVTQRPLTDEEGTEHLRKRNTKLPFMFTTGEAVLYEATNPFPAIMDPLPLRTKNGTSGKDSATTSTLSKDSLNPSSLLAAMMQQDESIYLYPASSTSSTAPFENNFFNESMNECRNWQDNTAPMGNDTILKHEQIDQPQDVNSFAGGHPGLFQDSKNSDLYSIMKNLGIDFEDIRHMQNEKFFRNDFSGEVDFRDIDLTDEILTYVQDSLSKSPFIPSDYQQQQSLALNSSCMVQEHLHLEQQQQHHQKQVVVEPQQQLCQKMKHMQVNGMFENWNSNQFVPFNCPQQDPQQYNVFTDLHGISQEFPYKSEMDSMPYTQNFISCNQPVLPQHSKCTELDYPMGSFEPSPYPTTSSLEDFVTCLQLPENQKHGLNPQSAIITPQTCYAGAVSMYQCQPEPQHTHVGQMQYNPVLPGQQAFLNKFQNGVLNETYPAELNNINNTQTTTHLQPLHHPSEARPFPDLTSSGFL
Method in brief: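 Luminescence (ONE-Glo) from a dioxin-responsive-element luciferase reporter in HG2L7.5c1 HepG2 cells after 24 hr compound exposure at 37C; viability measured by CellTiter-Fluor fluorescence beforehand.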

[2] = molecular target: Peroxisome proliferator-activated receptor gamma (Homo sapiens) (UniProt P37231); test: qHTS assay to identify small molecule agonists of the peroxisome proliferator-activated receptor gamma (PPARg) signaling pathway (AID 743094; active = well fitted activation curve with a large enough effect in the signal ratio in the repeat runs, not every such curve was filed as active; the % refers to the signal ratio)
Peroxisome proliferator-activated receptor gamma (Homo sapiens), sequence (P37231 whole entry, looked up): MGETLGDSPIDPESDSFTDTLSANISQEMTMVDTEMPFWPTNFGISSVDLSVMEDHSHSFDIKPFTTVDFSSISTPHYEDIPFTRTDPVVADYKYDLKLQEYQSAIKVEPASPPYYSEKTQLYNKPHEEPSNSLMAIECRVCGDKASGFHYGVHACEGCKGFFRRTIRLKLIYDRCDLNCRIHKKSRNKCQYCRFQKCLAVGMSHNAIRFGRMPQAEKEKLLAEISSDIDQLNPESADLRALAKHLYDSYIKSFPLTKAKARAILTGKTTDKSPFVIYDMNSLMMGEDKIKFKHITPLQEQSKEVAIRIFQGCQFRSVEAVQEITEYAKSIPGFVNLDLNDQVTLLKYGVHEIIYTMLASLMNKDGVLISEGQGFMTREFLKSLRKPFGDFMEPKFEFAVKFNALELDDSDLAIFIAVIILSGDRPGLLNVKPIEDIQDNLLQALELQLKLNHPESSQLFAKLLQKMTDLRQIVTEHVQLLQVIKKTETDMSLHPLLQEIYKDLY
Method in brief: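 GeneBLAzer PPARg UAS-bla HEK293H cells carrying a stably integrated beta-lactamase reporter were pre-incubated 5 h at 37C, then exposed to compounds in DMSO for 17 h at 37C; LiveBLAzer B/G FRET substrate was added for 1 h at room temperature and fluorescence read.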

[3] = qHTS assay to identify small molecule antagonists of the peroxisome proliferator-activated receptor gamma (PPARg) signaling pathway - cell viability counter screen (AID 743194); also: nearly all actives have a fitted effect of over 55% in size
Method in brief: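 PPARg-UAS-bla HEK293H cells were plated, rested 5 h at 37 C, then treated with compounds plus rosiglitazone (50 nM final) for 17 h at 37 C; viability was then read by CellTiter-Glo luminescence after 30 min at room temperature.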

[4] = qHTS assay for small molecule agonists of the antioxidant response element (ARE) signaling pathway - cell viability counter screen (AID 743203; calls by dose curve; also: nearly all actives have a fitted effect of over 55% in size)
Method in brief: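 CellSensor ARE-bla HepG2 cells, 2,000 per well, rested 5 hrs at 37C/5% CO2, then exposed to compound in DMSO for 16 hrs; viability read as CellTiter-Glo luminescence after 30 min at room temperature, in the reporter wells.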

[5] = qHTS assay for small molecule activators of the heat shock response signaling pathway - cell viability counter screen (AID 743209); also: nearly all actives have a fitted effect of over 50% in size
Method in brief: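 CellSensor HSE-bla HeLa cells, plated overnight at 37 C/5% CO2, were exposed to compounds in DMSO for 5 h at 37 C. Viability was then read in the same wells by CellTiter-Glo luminescence after 30 min at room temperature.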

[6] = qHTS assay for small molecule activators of the heat shock response signaling pathway (AID 743210; active = well fitted activation curve with a large enough effect in the signal ratio in the repeat runs, with a control signal flat, not every such curve was filed as active; the % refers to the signal ratio;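 also: HeLa cells with beta-lactamase reporter driven by heat shock elements; series mostly up to about 63 µM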)
Method in brief: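 Reporter gene assay: HeLa cells stably bearing an HSE-bla construct, compound treatment 5 h at 37 C, LiveBLAzer substrate 2.5 h at RT, fluorescence intensity.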

[7] = qHTS assay to identify small molecule agonists of the peroxisome proliferator-activated receptor delta (PPARd) signaling pathway - cell viability counter screen (AID 743211); also: nearly all actives have a fitted effect of over 55% in size
Method in brief: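 Viability was measured as CellTiter-Glo luminescence (30 min, room temperature) in the same wells as the beta-lactamase readout. GeneBLAzer PPARd UAS-bla HEK293H cells received compound after 5 h plating and were incubated 17 h at 37 C.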

[8] = molecular target: Peroxisome proliferator-activated receptor delta (Homo sapiens) (UniProt Q03181); test: qHTS assay to identify small molecule agonists of the peroxisome proliferator-activated receptor delta (PPARd) signaling pathway (AID 743212; calls by dose curve)
Peroxisome proliferator-activated receptor delta (Homo sapiens), sequence (Q03181 whole entry, looked up): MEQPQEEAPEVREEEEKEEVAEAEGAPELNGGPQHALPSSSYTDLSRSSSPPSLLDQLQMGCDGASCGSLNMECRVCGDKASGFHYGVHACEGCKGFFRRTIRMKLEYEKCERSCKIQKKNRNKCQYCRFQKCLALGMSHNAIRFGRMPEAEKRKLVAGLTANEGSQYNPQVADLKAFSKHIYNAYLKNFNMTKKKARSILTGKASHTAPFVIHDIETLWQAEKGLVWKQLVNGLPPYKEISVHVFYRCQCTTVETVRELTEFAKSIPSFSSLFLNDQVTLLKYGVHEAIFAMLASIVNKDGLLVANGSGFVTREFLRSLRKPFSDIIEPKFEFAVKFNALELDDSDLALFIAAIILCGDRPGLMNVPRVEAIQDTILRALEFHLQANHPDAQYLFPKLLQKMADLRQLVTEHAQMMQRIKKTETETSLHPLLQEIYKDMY
Method in brief: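 A PPARd-bla HEK293H line with beta-lactamase under an Upstream Activator Sequence is treated with compounds at 37 C. Substrate loading for 2 h at room temperature precedes the fluorescence measurement.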

[9] = qHTS assay to identify small molecule antagonists of the peroxisome proliferator-activated receptor delta (PPARd) signaling pathway - cell viability counter screen (AID 743213); also: nearly all actives have a fitted effect of over 50% in size
Method in brief: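 Same-well viability: cells pre-incubated 5 h, dosed with compound plus 300 nM L165041, kept 17 h at 37 C, FRET substrate 2 h RT, then CellTiter-Glo 30 min RT and luminescence.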

[10] = molecular target: Peroxisome proliferator-activated receptor delta (Homo sapiens) (UniProt Q03181); test: qHTS assay to identify small molecule antagonists of the peroxisome proliferator-activated receptor delta (PPARd) signaling pathway (AID 743215; active = well fitted inhibition curve with a large enough effect in the signal ratio in the repeat runs, not every such curve was filed as active; the % refers to the signal ratio;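 also: cells stimulated with agonist L165041 at 300 nM final during compound exposure; series mostly up to about 62 µM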)
Method in brief: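 PPARd UAS-bla HEK293H cells were pre-incubated 5 h at 37 C, then given test compounds in DMSO plus agonist L165041 (300 nM final). After 17 h at 37 C, beta-lactamase FRET substrate was added; fluorescence read after 2 h at room temperature.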

[11] = qHTS assay to identify small molecule agonists of the farnesoid-X-receptor (FXR) signaling pathway - cell viability counter screen (AID 743218); also: nearly all actives have a fitted effect of over 45% in size
Method in brief: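 FXR-UAS-bla HEK 293T cells, plated 5 h at 37 C, were exposed to compounds for 16 h at 37 C. CellTiter-Glo was then added to the same wells as the bla readout; luminescence read after 30 min at room temperature.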

[12] = qHTS assay to identify small molecule antagonists of the farnesoid-X-receptor (FXR) signaling pathway - cell viability counter screen (AID 743221; active = well fitted cell-killing curve with a large enough effect in the repeat runs, not every such curve was filed as active; also: nearly all actives have a fitted effect of over 50% in size)
Method in brief: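 Cytotoxicity counter screen run in the FXR-bla reporter wells: HEK 293T cells exposed to compound with 50 uM (final) chenodeoxycholic acid for 16 h, 37 C, then viability measured by CellTiter-Glo luminescence after 30 min, room temperature.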

[13] = molecular target: Vitamin D3 receptor (Homo sapiens) (UniProt P11473); test: qHTS assay to identify small molecule agonists of the vitamin D receptor (VDR) signaling pathway (AID 743222; calls by dose curve)
Vitamin D3 receptor (Homo sapiens), sequence (P11473 whole entry, looked up): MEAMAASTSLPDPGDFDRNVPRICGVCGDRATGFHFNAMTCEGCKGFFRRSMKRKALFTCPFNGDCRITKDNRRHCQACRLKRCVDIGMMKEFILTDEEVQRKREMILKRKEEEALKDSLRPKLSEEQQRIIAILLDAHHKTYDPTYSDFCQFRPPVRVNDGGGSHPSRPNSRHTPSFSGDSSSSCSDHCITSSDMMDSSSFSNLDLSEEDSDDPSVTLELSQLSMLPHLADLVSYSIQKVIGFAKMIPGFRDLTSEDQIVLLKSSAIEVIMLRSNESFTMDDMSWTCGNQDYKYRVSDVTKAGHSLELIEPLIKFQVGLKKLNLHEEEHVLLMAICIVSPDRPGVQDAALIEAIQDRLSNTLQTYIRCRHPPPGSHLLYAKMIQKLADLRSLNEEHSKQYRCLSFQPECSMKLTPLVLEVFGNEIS
Method in brief: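 VDR-bla cells were plated 4 h at 37C/5% CO2, then exposed to compounds in DMSO for 16 h. After LiveBLAzer B/G FRET substrate addition and 2 h at room temperature, beta-lactamase reporter fluorescence was read.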

[14] = qHTS assay to identify small molecule that activate the aryl hydrocarbon receptor (AhR) signaling pathway - cell viability counter screen (AID 743086);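 also: HepG2 liver cells carrying the AhR DRE luciferase reporter; series mostly up to about 70 µM; nearly all actives have a fitted effect of over 45% in size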
Method in brief: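 HepG2-AhR-luc (HG2L7.5c1) cells, 4000/well, were preincubated 5 h at 37C, exposed to compound in qHTS format for 24 hr at 37C, then given CellTiter-Fluor for 30 min; viability was read as fluorescence in the reporter wells.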

[15] = molecular target: Peroxisome proliferator-activated receptor gamma (Homo sapiens) (UniProt P37231); test: qHTS assay to identify small molecule antagonists of the peroxisome proliferator-activated receptor gamma (PPARg) signaling pathway (AID 743191; calls by dose curve; also: series mostly up to about 63 µM; nearly all actives have a fitted effect of over 30% in size)
Method in brief: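 GeneBLAzer PPARg UAS-bla HEK293H cells carrying a UAS-driven beta-lactamase reporter were plated at 3000 cells/well, preincubated 5 h at 37C, then given compound for 17 h at 37C; LiveBLAzer B/G FRET substrate was read after 1 h at room temperature.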

[16] = molecular target: Bile acid receptor (Homo sapiens) (UniProt Q96RI1); test: qHTS assay to identify small molecule antagonists of the farnesoid-X-receptor (FXR) signaling pathway (AID 743217; active = well fitted inhibition curve with a large enough effect in the signal ratio in the repeat runs, not every such curve was filed as active; the % refers to the signal ratio)
Bile acid receptor (Homo sapiens), sequence (Q96RI1 whole entry, looked up): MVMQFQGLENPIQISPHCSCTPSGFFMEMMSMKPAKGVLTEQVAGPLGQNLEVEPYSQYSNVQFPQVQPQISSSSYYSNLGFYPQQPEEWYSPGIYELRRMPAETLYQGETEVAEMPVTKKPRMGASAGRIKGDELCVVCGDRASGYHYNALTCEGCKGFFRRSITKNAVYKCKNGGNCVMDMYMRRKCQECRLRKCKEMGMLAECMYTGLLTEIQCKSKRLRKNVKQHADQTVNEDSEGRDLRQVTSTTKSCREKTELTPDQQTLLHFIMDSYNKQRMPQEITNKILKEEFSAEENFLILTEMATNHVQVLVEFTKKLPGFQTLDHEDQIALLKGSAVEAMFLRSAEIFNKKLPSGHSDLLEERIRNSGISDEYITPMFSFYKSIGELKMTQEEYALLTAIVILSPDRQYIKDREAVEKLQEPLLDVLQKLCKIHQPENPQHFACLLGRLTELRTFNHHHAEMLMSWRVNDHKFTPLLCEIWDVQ
Method in brief: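 FXR-UAS-bla HEK 293T cells pre-incubated 5 h at 37 °C, then exposed to compounds with chenodeoxycholic acid (50 uM final) for 16 h at 37 °C. Beta-lactamase reporter read by LiveBLAzer B/G FRET substrate fluorescence after 2 h at room temperature.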

[17] = molecular target: Bile acid receptor (Homo sapiens) (UniProt Q96RI1); test: qHTS assay to identify small molecule agonists of the farnesoid-X-receptor (FXR) signaling pathway (AID 743220; active = well fitted activation curve with a large enough effect in the signal ratio in the repeat runs, not every such curve was filed as active; the % refers to the signal ratio)
Method in brief: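 Beta-lactamase reporter under UAS control in GeneBLAzer FXR HEK 293T cells (5000/well) measured with LiveBLAzer FRET substrate after 2 h at room temperature. Compound exposure lasted 16 h at 37C.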

[18] = molecular target: Vitamin D3 receptor (Homo sapiens) (UniProt P11473); test: qHTS assay to identify small molecule antagonists of the vitamin D receptor (VDR) signaling pathway (AID 743223; active = well fitted inhibition curve with a large enough effect in the signal ratio in the repeat runs, not every such curve was filed as active; the % refers to the signal ratio)
Method in brief: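 Antagonist mode: compound added to VDR-bla cells alongside agonist 1alpha,25-dihydroxyvitamin D3 (3 nM final), incubation 16 h at 37C. Read-out is LiveBLAzer FRET fluorescence, 2 h at room temperature.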

[19] = qHTS assay for small molecule agonists of the antioxidant response element (ARE) signaling pathway (AID 743202; active = well fitted activation curve with a large enough effect in the signal ratio in the repeat runs, not every such curve was filed as active; the % refers to the signal ratio)
Method in brief: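 Compounds delivered in DMSO to ARE-bla HepG2 cells (2,000 cells/well, pre-incubated 5 h) and left 16 h at 37 C. LiveBLAzer B/G FRET substrate then added for 2 h at RT before fluorescence reading.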

[20] = qHTS assay to identify aromatase inhibitors - cell viability counter screen (AID 743084);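 also: cells stimulated with testosterone during compound exposure; nearly all actives have a fitted effect of over 55% in size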

Measured: Potency

CC(CN1CC(=O)NC(=O)C1)N1CC(=O)NC(=O)C1 (stereo not given)
not listed: [14] | [15] | [16] | [17] | [18] | [19] | [20]
inactive: all other assays above

CCO[Si](CC(C)C)(OCC)OCC
not listed: [2] | [3] | [7] | [9] | [19] | [20]
inactive: all other assays above

CCCCC(O)/C=C(C)/C=C/C=C/C(=O)N1CCCC1=O (stereo not given)
not listed: [1] | [2] | [7] | [12] | [14] | [16] | [20]
inactive: all other assays above

COC(=O)c1cc(Cl)c(NC(C)=O)cc1OC
not listed: [1] | [2] | [14] | [16] | [17] | [19] | [20]
inactive: all other assays above

Cc1cc(=O)oc2cc(O[C@@H]3SC[C@@H](O)[C@H](O)[C@H]3O)ccc12
not listed: [1] | [2] | [14] | [16] | [18] | [20]
inactive: all other assays above

COc1ccccc1N1CCN(CC(O)COc2cc(OC)c(OC)c(OC)c2)CC1 (stereo not given)
inactive: [15] | [3] | [4] | [5] | [6] | [7] | [8] | [10] | [11] | [12]

CCCCCCCCCCCBr
not listed: [1] | [2] | [7] | [14] | [15] | [16] | [17] | [19]
inactive: all other assays above

CCCCc1ccc(Cl)cc1
inactive: [20] | [15] | [3] | [4] | [5] | [6] | [9] | [10] | [11] | [12] | [13]
